Assay outcomes deposited in PubChem BioAssay by several laboratories.
Rows were chosen to be rich in hits. Some 2.5% of all compounds tested hit in one or more screens of this group.
p97 ATPase inh: blocks human p97 ATPase activity; P55072; recombinant p97 ATPase, Kinase-Glo ATP luminescence, 3 h; inhibition, % at 8 µM; 220,000 compounds, 0.42% hits; AID 1481; in the data active = inhibition above about 15%;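 note: 0% = DMSO vehicle and 100% = wells lacking enzyme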
Target sequence (P55072 whole entry, looked up): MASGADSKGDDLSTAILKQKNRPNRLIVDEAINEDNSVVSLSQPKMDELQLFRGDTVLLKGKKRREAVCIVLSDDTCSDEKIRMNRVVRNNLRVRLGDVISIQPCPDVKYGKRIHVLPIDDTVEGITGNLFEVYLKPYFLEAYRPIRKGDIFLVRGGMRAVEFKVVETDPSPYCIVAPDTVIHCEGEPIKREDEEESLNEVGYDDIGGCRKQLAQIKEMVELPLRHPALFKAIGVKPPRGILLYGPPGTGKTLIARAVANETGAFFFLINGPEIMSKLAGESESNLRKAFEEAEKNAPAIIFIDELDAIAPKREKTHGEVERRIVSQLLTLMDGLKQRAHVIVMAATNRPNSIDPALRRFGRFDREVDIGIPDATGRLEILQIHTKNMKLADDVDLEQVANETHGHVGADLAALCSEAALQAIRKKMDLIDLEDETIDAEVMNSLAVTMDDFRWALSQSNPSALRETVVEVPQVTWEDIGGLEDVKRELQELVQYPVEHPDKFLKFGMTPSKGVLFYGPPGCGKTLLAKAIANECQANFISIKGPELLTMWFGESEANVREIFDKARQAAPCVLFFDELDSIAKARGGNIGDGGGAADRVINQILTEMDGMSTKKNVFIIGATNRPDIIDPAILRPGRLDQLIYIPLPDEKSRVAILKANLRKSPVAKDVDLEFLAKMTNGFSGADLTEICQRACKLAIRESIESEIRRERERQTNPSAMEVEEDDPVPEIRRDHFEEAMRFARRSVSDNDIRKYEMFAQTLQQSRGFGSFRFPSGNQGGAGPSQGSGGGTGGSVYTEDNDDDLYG
PfM18AAP inh: PfM18AAP enzyme inhibition; recombinant PfM18AAP, H-Glu-NHMec fluorogenic cleavage; inhibition, % at 7.35 µM; 290,000 compounds, 1.2% hits;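 active = inhibition above the campaign mean inhibition over all tested compounds plus 3 SD, cut at about 28% in these data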;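 note: 0% = plate median of test compound wells and 100% = 2 mM ZnCl2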
PHOSPHO1 inh: blocks human PHOSPHO1 phosphatase activity; inhibition, % at 13.3 µM; recombinant PHOSPHO1, absorbance phosphatase assay; AID 1565; 290,000 compounds, 1.1% hits; in the data active = inhibition above about 60%
HDAC3 inhib: blocks human histone deacetylase 3. O15379. 320,000 compounds, 0.15% hits. inhibition, % at 8.3 µM. AID 2718. recombinant HDAC3, fluorogenic peptide/trypsin coupled, fluorescence; in the data active = inhibition above about 26%, passing the limit was not always enough; inconclusive = no clear call, values can overlap the other calls
G6PDH counter: inhibits Leuconostoc G6PDH, flagging false hits in G6PDH-based assays. Purified L. mesenteroides G6PDH, diaphorase/resazurin coupled fluorescence, 45 min. inhibition, % at 5 µM. 200,000 compounds, 0.12% hits. AID 1020; in the data active = inhibition above about 50%
UBC9 SUMO inh: blocks human SUMOylation mediated by UBC9; P63279; HTRF SUMOylation assay, SAE1/SAE2 + UBC9, in vitro; inhibition, % at 35 µM; 290,000 compounds, 0.36% hits; AID 2006; in the data active = inhibition above about 50%, passing the limit was not always enough; inconclusive = no clear call, values can overlap the other calls
Starred values were filed as active, the others as inactive; ? = inconclusive; nt = no result shown.

SMILES | p97 ATPase inh | PfM18AAP inh | PHOSPHO1 inh | HDAC3 inhib | G6PDH counter | UBC9 SUMO inh
Cc1ccc(NC(=O)CSc2nnc3c(n2)[nH]c2ccccc23)cc1 | nt | 3.1 | 34.8 | -1.3 | nt | 2.9
CN(C)c1ccc(NC(=O)c2ccc(COc3cccc(Cl)c3)o2)cc1 | 1.3 | -1.9 | 92.3* | 5.5 | 4.6 | -29.5
CN1CCN(c2oc(-c3ccccc3)nc2S(=O)(=O)c2ccc(Br)cc2)CC1 | nt | -2.0 | 61.0* | -1.7 | nt | -10.1
Cc1oc2c(c1C(=O)N1CCC(C)CC1)C(=O)c1ccccc1C2=O | 5.1 | 6.7 | 23.5 | 0.8 | 56.5* | 53.8
Cc1ccc(NC(=O)Nc2cc(S(C)(=O)=O)ccc2Cl)cc1 | -4.0 | 0.1 | 23.1 | nt | nt | -5.9
O=c1[nH]ncn1-c1ccccc1C(F)(F)F | 3.7 | 11.4 | 21.6 | -4.3 | -19.7 | -0.7
CCOC(=O)N1CCN(C(=O)c2ccc3oc(CCCc4ccccc4)nc3c2)CC1 | nt | -9.0 | 17.6 | 1.4 | nt | 11.1
O=C(Nn1cnnc1)c1ccncc1 | 1.7 | 13.1 | 3.9 | 8.9 | 0.8 | 3.3
COc1ccc(NC(=O)N(C)C[C@H]2Oc3ccc(NC(=O)CCN4CCOCC4)cc3C(=O)N([C@H](C)CO)C[C@@H]2C)cc1 | nt | nt | nt | 1.2 | nt | nt
CCCC(=O)Nc1ccc(C(=O)n2nnc3ccccc32)cc1 | -5.7 | 10.2 | 3.6 | 75.2* | -7.2 | 10.0
NNc1nc2c(Cl)c(Cl)ccc2s1 | 7.1 | 30.0* | 6.3 | nt | 14.6 | 46.9
c1ccc(C2=Nc3ccccc3OC2)cc1 | 7.7 | 30.8* | 17.1 | -6.8 | 1.8 | 5.5
COc1ccc(/C=N/Nc2cc(N(C)C)nc(N(C)C)n2)cc1 | 3.5 | 6.5 | -14.7 | 7.5 | 47.9 | 95.4*
Cc1cccc(-n2c(CNC(=O)c3cccc([N+](=O)[O-])c3C)n[nH]c2=S)c1 | -5.3 | 30.1* | -25.8 | 10.2 | 1.6 | -7.9
O=C(NCCS(=O)(=O)NCc1ccccn1)c1ccccc1 | nt | nt | nt | 3.1 | nt | nt
CCOC(=O)C(=CNNc1cccc(Cl)c1)C(=O)OCC | -8.7 | 12.0 | 74.5* | 7.0 | nt | -20.7
O=C(Nc1nc2c(s1)CCc1ccccc1-2)c1cccs1 | 2.8 | -12.8 | 43.1 | 2.9 | 13.8 | 16.1
CCOC(=O)CC1C(=O)NCCN1S(=O)(=O)c1ccc(F)cc1 (centres undefined) | -2.7 | -0.2 | 29.2 | -6.3 | 17.2 | 9.9
CCc1ccc(N=C2NC(=O)/C(=C/c3cc(OC)c(O)c(OC)c3)S2)cc1 | nt | 28.0* | 9.7 | -13.7 | nt | 10.5
O=C(COCc1cc(-c2ccc3c(c2)OCO3)on1)N1CCN(c2ccccc2)CC1 | nt | -3.1 | 27.9 | 3.8 | nt | 9.0
O=C(Nc1cccc(F)c1)NC1(C(=O)NCC2CCCO2)CCCCC1 (centres undefined) | nt | 6.9 | 26.5 | 0.7 | nt | 4.2
CCN(CC)S(=O)(=O)c1ccc(OC)c(NC(=O)c2ccc([N+](=O)[O-])cc2)c1 | -1.2 | -1.8 | -5.3 | 15.0 | 1.3 | 9.1
COc1cc(/C=N/N=C/c2cc(OC)c(O)c(OC)c2)cc(OC)c1O | 0.9 | 30.1* | -13.2 | 10.6 | 5.8 | -30.1
O=S(=O)(Nc1ccc(O)c(NS(=O)(=O)c2ccccc2)c1)c1ccccc1 | nt | 68.3* | 23.3 | -2.6 | nt | -8.7
COCC(C)n1c(SCC(=O)NC(=O)NCc2ccccc2)nc2ccccc2c1=O (centres undefined) | nt | nt | nt | 3.5 | nt | nt
SMILES | p97 ATPase inh | PfM18AAP inh | PHOSPHO1 inh | HDAC3 inhib | G6PDH counter | UBC9 SUMO inh
Fc1cccc(-n2c(-c3cccs3)nc3nc4ccccc4nc32)c1 | 6.4 | 0.7 | 24.8 | 0.4 | nt | 54.9*
Cc1cc([N+](=O)[O-])nn1CC(=O)NNC(=S)Nc1ccc([N+](=O)[O-])cc1 | -0.2 | 6.4 | 58.0 | 5.9 | 9.6 | 2.5
Cc1cccc(C(c2c(C)nn(-c3ccccc3)c2N)c2c(C)nn(-c3ccccc3)c2N)c1 | 1.2 | 22.1 | 97.2* | -1.6 | -15.9 | -18.0
Cc1cc(NC(=O)Nc2ccc(Cl)cc2)n(C)n1 | nt | 0.1 | 22.9 | 4.7 | nt | 1.9
COc1ccc(CCN(C)C(=O)c2cnc(C)cn2)cc1OC | nt | -9.5 | 31.9 | -2.9 | nt | 4.0
CC(=O)c1csc(CS(=O)(=O)c2ccccn2)n1 | 3.2 | 0.1 | 61.1* | -0.9 | nt | -0.8
Cc1ccc(S(=O)(=O)N2CCCC(C(=O)NCC3CCCO3)C2)cc1 (centres undefined) | nt | -6.3 | 9.6 | 1.2 | nt | 4.8
CCOC(=O)C1(Cc2ccccc2)CCCN(Cc2ccncc2)C1 (centres undefined) | 0.2 | -10.0 | 0.9 | -1.7 | 1.9 | 1.2
Cc1oc2c(C)c3oc(=O)c(CCC(=O)NCCN4CCOCC4)c(C)c3cc2c1C | nt | -0.3 | 29.1 | -2.3 | nt | 27.4
O=C(NCc1cnc2ccccn12)C1CCC(=O)N(Cc2ccccc2F)C1 (centres undefined) | nt | -1.3 | 65.8* | -5.5 | nt | -6.9
NS(=O)(=O)c1ccc(CNC(=O)/C=C/c2cccc([N+](=O)[O-])c2)cc1 | 6.0 | -7.0 | -1.3 | 5.3 | nt | 20.7
COc1ccc2nc(NC(=O)CSC(C)C(=O)Nc3cc(C)on3)sc2c1 (centres undefined) | nt | nt | nt | 2.4 | nt | nt
COc1ccc(/C=N/Nc2nnc(C)n2N)cc1OC | -1.5 | 25.5 | -27.9 | 8.5 | 6.4 | 18.9
C[C@H](CO)N1C[C@H](C)[C@@H](CN(C)C(=O)Nc2ccc3c(c2)OCO3)Oc2ccc(NC(=O)Nc3ccc4c(c3)OCO4)cc2C1=O | nt | nt | nt | -3.9 | nt | nt
COc1cc(C2C=C(c3cccs3)Nc3ncnn32)cc(OC)c1OC (centres undefined) | 3.4 | 24.5 | 11.7 | nt | 2.1 | 53.2*
Cc1cc(C)c2c(=O)n(CC(=O)NC3CCCC3)sc2n1 | -0.1 | 56.2* | -73.5 | 3.7 | nt | 18.2
O=C(O)c1ccc(S(=O)(=O)/N=C2\C=C(Nc3ccccc3F)C(=O)c3ccccc32)cc1 | nt | 11.5 | 19.0 | 3.2 | nt | 91.6*
CCCCN(C)CCCNC(=O)CN1C(=O)COc2ccc(S(=O)(=O)N3CCOCC3)cc21 | nt | 5.0 | 54.7 | nt | nt | 12.8
O=C(Cc1ccccn1)c1ccc(Cl)cc1 | nt | nt | nt | -4.1 | nt | nt
N#Cc1ccc(/C=N/NC(=S)Nc2ccc(S(=O)(=O)N3CCOCC3)cc2)cc1 | 3.9 | 3.3 | 10.0 | 1.2 | nt | 16.2
S=c1[nH]nc(CSCc2ccccc2Cl)n1-c1ccccc1 | 0.6 | 14.7 | 104.8* | 2.3 | -4.6 | -3.4
S=c1[nH]c2ccccc2n1CCOc1ccccc1 | nt | 16.6 | -45.7 | -0.1 | nt | 0.4
Cc1cc(C(=O)NC2CCCCCCC2)ccc1[N+](=O)[O-] | nt | nt | nt | -5.0 | nt | nt
CCOC(=O)C1CCN(C(=O)c2ccc(C)o2)CC1 | nt | nt | nt | -5.8 | nt | nt
Cc1cccc(N(CC(=O)NCCc2ccccc2)C(=O)CCC(=O)Nc2ccccn2)c1C | nt | 6.4 | 36.6 | 4.3 | nt | -4.9
S=c1[nH]nc(-c2ccccn2)n1/N=C/c1ccc(-c2ccccc2Br)o1 | 4.1 | -0.6 | 61.6* | nt | -4.2 | 16.0
